# Data as given in PubChem BioAssay (NCI).
# Compounds without any hit were thinned out: in the full panel of roughly 79,000, 15% have a hit. Values without a mark were called inactive. Active and inactive are the calls of the source. Rule as the data show it: active = growth inhibition above about 70%; inactive = the rest.
# Assay: NCI Yeast Anticancer Drug Screen. Data for the mlh1 rad18 strain (AID 175)
# Settings: S. cerevisiae mlh1 rad18 strain growth inhibition; at 5.0 µM (retest, dose inferred, filed as 0.5); hits give high values
# How it was run: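 In this whole-cell yeast screen, a strain with altered DNA damage repair is challenged with compound, and its growth is measured against matched vehicle-treated controls.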
row,Compound,growth inhibition
1,S=C(Nc1cc(Cl)cc(Cl)c1)SCc1ccccc1,31%
2,CCCOc1cc(C(=O)OCCN(CC)CC)cc(OCCC)c1OCCC,0%
3,C=C1C(=O)[C@@]23CC[C@H]4[C@@](C)(CCC[C@@]4(C)C(=O)OC)[C@@H]2CC[C@]1(O)C3,92% (active)
4,CCCSc1ncnc2nc(C)[nH]c12,0%
5,O=C1C=CC(=O)N1CCCCCCN1C(=O)C=CC1=O,38%
6,CCOC(=O)c1[nH]c2c([N+](=O)[O-])cccc2c1[N+](=O)[O-],-2%
7,CSC(=S)/C(=C/Nc1ncccn1)c1ccccc1,7%
8,N#CNc1nc(N)c(-c2ccc(Cl)cc2)c(C(=O)Nc2ccc(Cl)c(Cl)c2)n1,-1%
9,COc1ccc2c(c1)c(=O)c1c(NCCN(C)C)ccc3nnn2c31,-10%
10,CCC[CH2][Sn]([S][Sn]([CH2]CCC)([c]1ccccc1)[c]1ccccc1)([c]1ccccc1)[c]1ccccc1,98% (active)
11,CCC1=CCC2C(=O)c3cc4ccccc4cc3C(=O)C2C1 (stereo not drawn),7%
12,Cc1ccccc1NC(=O)C1C(=O)N(c2ccccc2C)C(=O)/C1=N/O (stereo not drawn),-1%
13,CCCCc1[nH]ccc2c(C)c3nc4ccccc4c3cc12,21%
14,O=C(O)C(Br)C(Br)C(=O)Nc1ccc(Cl)c(Cl)c1 (stereo not drawn),48%
15,Cc1cc(C)c2c(c1)sc1nncn12,93% (active)
16,CC(=O)C(C=O)C(C)=O.CC(=O)CC(C)=O.CC(=O)CC(C)=O.[Ru],11%
17,COc1ccc(NC(=O)CCC(=O)C(C)C(=O)c2ccccc2)cc1 (stereo not drawn),-2%
18,CCCCCCCCCCCCCC(=O)CC(=O)c1c(O)cccc1O,35%
19,Cc1ccc(NC(=S)SCc2ccco2)cc1Cl,20%
20,Cc1nc(N)nn1C,1%

row,Compound,growth inhibition
1,Cc1cccc(O)c(=O)c1,9%
2,O=C1C=CC(=O)N1c1ccc(-c2nc3ccccc3o2)cc1,82% (active)
3,NC1=NC(c2ccccc2)CC(c2cc(Cl)cc(Br)c2O)=N1 (stereo not drawn),-3%
4,CCCCCCCCCCCc1ccn[nH]1,-3%
5,CC(=O)Oc1c(-c2ccccc2)cc([N+](=O)[O-])cc1[N+](=O)[O-],54%
6,COc1cccc2c1C1c3ccccc3Sc3cccc(c31)O2 (stereo not drawn),4%
7,O=C1CC(O)C=C1Nc1ccc(Cl)cc1 (stereo not drawn),0%
8,C=CCNC(=S)N/N=C(/c1ccccn1)C(C)C,-2%
9,CCCCCCCCCCCCCCCC[N+](C)(C)c1ccccc1,98% (active)
10,O=C(NC(OCc1ccccc1)(C(F)(F)F)C(F)(F)F)OCc1ccccc1,2%
11,Cc1cc2oc3c(ccc(=O)n3C)c(=O)c2c(C)c1Cl,11%
12,COc1cc2c(cc1OC)C(=O)C(C)(c1ccccc1)NC2 (stereo not drawn),4%
13,CCC(C)NCCNc1cc(OC)cc2cccnc12 (stereo not drawn),10%
14,CN(C)CCCN=c1c2ccccc2n(O)c2ccccc12,-20%
15,N#CCc1ccccc1-c1cccc2ccccc12,1%
16,CN=C1NS(=O)(=O)c2ccccc21,0%
17,COc1cc(CSc2ccc(O)cc2)cc(OC)c1OC,-5%
18,CN(C)CCCNc1c2ccccc2nc2cccc([N+](=O)[O-])c12,90% (active)
19,CCCCCCCCCCCCCCCc1ncc(C)[nH]1,50%

# Same assay, conditions: S. cerevisiae mlh1 rad18 strain growth inhibition; at 50.0 µM (retest, dose inferred, filed as 5.0); hits give high values
row,Compound,growth inhibition
1,S=C(Nc1cc(Cl)cc(Cl)c1)SCc1ccccc1,82% (active)
2,CCCOc1cc(C(=O)OCCN(CC)CC)cc(OCCC)c1OCCC,41%
3,C=C1C(=O)[C@@]23CC[C@H]4[C@@](C)(CCC[C@@]4(C)C(=O)OC)[C@@H]2CC[C@]1(O)C3,99% (active)
4,CCCSc1ncnc2nc(C)[nH]c12,0%
5,O=C1C=CC(=O)N1CCCCCCN1C(=O)C=CC1=O,99% (active)
6,CCOC(=O)c1[nH]c2c([N+](=O)[O-])cccc2c1[N+](=O)[O-],37%
7,CSC(=S)/C(=C/Nc1ncccn1)c1ccccc1,97% (active)
8,N#CNc1nc(N)c(-c2ccc(Cl)cc2)c(C(=O)Nc2ccc(Cl)c(Cl)c2)n1,-2%
9,COc1ccc2c(c1)c(=O)c1c(NCCN(C)C)ccc3nnn2c31,-12%
10,CCC[CH2][Sn]([S][Sn]([CH2]CCC)([c]1ccccc1)[c]1ccccc1)([c]1ccccc1)[c]1ccccc1,91% (active)
11,CCC1=CCC2C(=O)c3cc4ccccc4cc3C(=O)C2C1 (stereo not drawn),46%
12,Cc1ccccc1NC(=O)C1C(=O)N(c2ccccc2C)C(=O)/C1=N/O (stereo not drawn),-2%
13,CCCCc1[nH]ccc2c(C)c3nc4ccccc4c3cc12,95% (active)
14,O=C(O)C(Br)C(Br)C(=O)Nc1ccc(Cl)c(Cl)c1 (stereo not drawn),99% (active)
15,Cc1cc(C)c2c(c1)sc1nncn12,97% (active)
16,CC(=O)C(C=O)C(C)=O.CC(=O)CC(C)=O.CC(=O)CC(C)=O.[Ru],66%
17,COc1ccc(NC(=O)CCC(=O)C(C)C(=O)c2ccccc2)cc1 (stereo not drawn),6%
18,CCCCCCCCCCCCCC(=O)CC(=O)c1c(O)cccc1O,17%
19,Cc1ccc(NC(=S)SCc2ccco2)cc1Cl,99% (active)
20,Cc1nc(N)nn1C,2%

row,Compound,growth inhibition
1,Cc1cccc(O)c(=O)c1,96% (active)
2,O=C1C=CC(=O)N1c1ccc(-c2nc3ccccc3o2)cc1,90% (active)
3,NC1=NC(c2ccccc2)CC(c2cc(Cl)cc(Br)c2O)=N1 (stereo not drawn),46%
4,CCCCCCCCCCCc1ccn[nH]1,98% (active)
5,CC(=O)Oc1c(-c2ccccc2)cc([N+](=O)[O-])cc1[N+](=O)[O-],97% (active)
6,COc1cccc2c1C1c3ccccc3Sc3cccc(c31)O2 (stereo not drawn),1%
7,O=C1CC(O)C=C1Nc1ccc(Cl)cc1 (stereo not drawn),7%
8,C=CCNC(=S)N/N=C(/c1ccccn1)C(C)C,69%
9,CCCCCCCCCCCCCCCC[N+](C)(C)c1ccccc1,98% (active)
10,O=C(NC(OCc1ccccc1)(C(F)(F)F)C(F)(F)F)OCc1ccccc1,98% (active)
11,Cc1cc2oc3c(ccc(=O)n3C)c(=O)c2c(C)c1Cl,48%
12,COc1cc2c(cc1OC)C(=O)C(C)(c1ccccc1)NC2 (stereo not drawn),-3%
13,CCC(C)NCCNc1cc(OC)cc2cccnc12 (stereo not drawn),33%
14,CN(C)CCCN=c1c2ccccc2n(O)c2ccccc12,-16%
15,N#CCc1ccccc1-c1cccc2ccccc12,41%
16,CN=C1NS(=O)(=O)c2ccccc21,8%
17,COc1cc(CSc2ccc(O)cc2)cc(OC)c1OC,-4%
18,CN(C)CCCNc1c2ccccc2nc2cccc([N+](=O)[O-])c12,98% (active)
19,CCCCCCCCCCCCCCCc1ncc(C)[nH]1,99% (active)
